Measured values reported in PubChem BioAssay AID652040 (Broad Institute, 2013).
Measured potencies and affinities stand elsewhere. Unmarked numbers belong to inactive results.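 How the source made its calls: active means falling luciferase signal whose fitted half-maximal concentration is at most twice the top tested dose; inconclusive means flat inhibition between 30 and 70% or a poor curve fit; inactive means the rest.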

Experiment: off-target signal loss in HeLa-CEM21 co-culture – HeLa F-luc CTL cells, cherry-picked, counter-screen for HIV-1 Env fusion inhibitor project, dose response (AID 652040);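 further: 0% = median of neutral control wells and -100% = doxycycline 40 µg/mL wells; more negative values mean stronger loss of luciferase signal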
Details: HeLa-F-luc CTL cells with CEM21, firefly luciferase counterscreen; series mostly up to 35 µM; activity change, negative = inhibition: at the top concentration

SMILES | activity change, negative = inhibition
COC(=O)c1ccc(C(=O)NC2CCCc3c2cnn3-c2ccc(C)c(C)c2)cc1 (stereo not given) | 11.9%
C[C@H]1NC(=O)[C@@]2(C)[C@H](c3ccccc3)[C@H]3COc4ccccc4[C@@H]3N2C1=O | 44.9%
C#CCn1c(=O)c2c(ncn2C)n(C)c1=O | -0.713%
CCOC(=O)C1CCN(C(=O)c2ccc3c(c2)C(=O)N(c2ccccc2C)C3=O)CC1 | 3.39%
Cc1cccc(N2CCN(C(=O)CCCSc3nc4ccccc4[nH]3)CC2)c1C | 1.12%
Clc1ccc2c(c1)C(C1=NCCN1)c1ccccc1CS2 (stereo not given) | -19.4%
CC(CCc1ccco1)NC(=O)CCc1nnc2ccc(NCc3ccccc3Cl)nn12 (stereo not given) | 55.1%
CC1CCCN(C(=O)c2ccc(S(=O)(=O)N3CCC(c4nc5ccccc5s4)CC3)cc2)C1 (stereo not given) | 6.01%
Cc1cc(N2CCN(c3nc4ccccc4s3)CC2)n2ncnc2n1 | -10.3%
c1ccc(CSc2nnc([C@@H]3CCCN3)o2)cc1 | 9.53%
COc1ccc(CCCC(=O)NCCc2ccccc2)c(C)c1 | 23.1%
Cc1[nH]c2ccccc2c1/C=N\NC(=O)c1ccccc1Cl | 34.2%
CC1Cc2cc(-c3csc(NC(=O)Cc4cccs4)n3)ccc2N1S(C)(=O)=O (stereo not given) | -15.7%
Cc1ccc(S(=O)(=O)N(C)c2ccc(C(=O)N3CCN(Cc4ccc5c(c4)OCO5)CC3)cc2)cc1 | -7.88%
c1ccc2c(c1)CCN(c1ncnc3c1[nH]c1ccccc13)C2 | 30.8%
COc1ccc(C(=O)Nc2nc(-c3ccc(S(=O)(=O)N4CCOCC4)cc3)cs2)cc1 | -15.8%
O=C(COC(=O)c1ncc(Cl)c(Cl)c1Cl)NCc1cccs1 | 14.1%
Cn1c(C(=O)N2CCN(c3nc4ccccc4s3)CC2)cc2sccc21 | -4.46%
C[C@H](CO)N1C[C@H](C)[C@@H](CN(C)C(=O)NC2CCCCC2)Oc2c(cccc2N(C)C)C1=O | 24.7%
CCc1nc(N2CCCCC2)c2oc3ccccc3c2n1 | -2.89%

SMILES | activity change, negative = inhibition
CCCCn1c(CN(C)Cc2ccccc2)nc2c1c(=O)n(C)c(=O)n2C | 60.9%
Cc1cc(Nc2cccc(C(F)(F)F)c2)cc(=O)n1-c1cccc(C(F)(F)F)c1 | 18.8%
COc1ccc(-c2cn3c(C)c(C(=O)Nc4cccc(NC(C)=O)c4)sc3n2)cc1 | 19.2% [at 16 µM]
CCc1ccc(C(=O)CN2C(=O)NC(C)(c3ccc(C)cc3)C2=O)cc1 (stereo not given) | 39.4%
COc1ccc(S(=O)(=O)N2CCCCC2)cc1NC(=O)CN(Cc1ccco1)Cc1ccco1 | 1.31%
COc1ccc(CCN(Cc2cccs2)S(=O)(=O)c2ccc(-n3cnnn3)cc2)cc1OC | -12.3%
COc1ccc(NC(=O)CN2CCC(C(N)=O)(N3CCCCC3)CC2)cc1 | -14.4%
COc1ccc(CCNC(=O)COC(=O)c2cccn2C)cc1 | 16.6%
CCn1c(/C=C/N(C)c2ccccc2)[n+](CC)c2ccc(Cl)cc21 | 17.2%
CC1(C(=O)NCc2ccc3c(c2)OCO3)CCN1Cc1csc2ccccc12 (stereo not given) | 17.9%
c1csc(CNc2ncnc3sccc23)c1 | 0.664%
O=C(NCc1ccccc1)c1ccc(C(=O)NCc2ccccc2)cc1 | -10.1%
CC(C)OCCCNc1ncnc2c1[nH]c1ccccc12 | 7.69%
Fc1ccc(-n2nnnc2-c2cnc(-c3cccs3)nc2C(F)(F)F)cc1 | 21.1% [at 16 µM]
COc1ccc(NC(=O)c2ccc(Cl)c(S(=O)(=O)N3CCc4ccccc4C3)c2)cn1 | 29.5%
COCCCn1c(-c2ccc(S(=O)(=O)N3CCOCC3)cc2)csc1=Nc1ccccc1 | 41.7%
COc1ccc(NC(=O)C2(C)CCN2Cc2ccccc2OC(F)F)cc1OC (stereo not given) | 47.8%
CC(C)n1c(NCCc2ccccc2)nc2c1c(=O)n(C)c(=O)n2C | -8.83%
CCCc1cc(=O)n2[nH]cc(-c3ccc(Cl)cc3)c2n1 | -1.1%
CCN(c1nc(N)c(C(=O)N=C(N)N)nc1Cl)C(C)C | 47.4%
